Among all 2,100 compounds or so, about 260 (12%) were called active. Inconclusive results (about 58%) are left out. Calls follow the shape of the dose curve; as a rule, active = well fitted cell-killing curve with a large enough effect; inconclusive = small, poorly fitted or top-dose-only effect, or effect the other way; inactive = flat fitted curve, though single readings scatter. This is one part of the list. Entries that show only a call come without a potency.
Experiment: Viability Counterscreen for Confirmatory qHTS for Inhibitors of ATXN expression; also: nearly all actives have a fitted effect of over 50% in size
Settings: HEK-293 ATXN2-luc cells viability, CellTiter-Fluor, 24 h
Procedure, shortened: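 Cells with an ATXN2-luciferase reporter were dosed in a dilution series for 24 h at 37 degrees C. Viability was read first with Gly-Phe-AFC at 25 uM final (fluorescence, ex 405/em 540), then SteadyGlo luminescence. Medium-only wells defined 100% inhibition.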
Potency is read from the fitted curve at half-maximal effect.

SMILES	Potency
Cn1nnnc1Sc1ncnc2scc(-c3ccc[nH]3)c12	12.6 µM (active)
Nc1nc(NCCCN2CCOCC2)nc(Nc2cccc(Cl)c2)c1[N+](=O)[O-]	inactive
Cc1ccc(S(=O)(=O)/C(=C/Cl)NC(=O)c2ccccc2)cc1	22.4 µM (active)
CC(C)=CCc1c(O)cc2oc3c(CC=C(C)C)c(O)c(O)c(CC=C(C)C)c3c(=O)c2c1O	inactive
Cc1cc(C)c2nc(NNC(=O)c3ccc(S(=O)(=O)N4CC(C)CC(C)C4)cc3)sc2c1 (stereo not drawn)	11.2 µM (active)
CCn1c(/C=C/c2ccc([N+](=O)[O-])o2)nc2ccccc2c1=O	10 µM (active)
COc1ccc2c(c1)CC(N1CCN(C)CC1)c1cc(OC)ccc1S2 (stereo not drawn)	28.2 µM (active)
CCn1c2ccccc2c2cc(NC(=O)COC(=O)C3CCC(=O)N3)ccc21 (stereo not drawn)	inactive
C=CCOC(=O)C1=C[C@@H](c2ccc3c(c2)OCO3)C[C@@H](OCCCCO)O1	inactive
COc1cccc(C(NC(C)=O)c2ccc3cccnc3c2O)c1 (stereo not drawn)	8.91 µM (active)
CCc1ccc(N(CC)C(=O)c2ccc3c(Cl)c4c(nc3c2)CCC4)cc1	inactive
CCN(CC)S(=O)(=O)c1ccc(NC(=O)Nc2cccc(C(F)(F)F)c2)cc1	inactive
O=C(c1ccco1)N1CCN(c2ccnc3cc(Cl)ccc23)CC1	inactive
O=C1c2cccc3cc([N+](=O)[O-])cc(c23)C(=O)N1CCN1CCCC1	3.16 µM (active)
C=CCOc1ccc(CNc2ccc3[nH]c(=O)[nH]c3c2)cc1OC	inactive
CC(C)c1cccc(C(C)C)c1Nc1cn[nH]c1	inactive
COc1ccccc1NC(=S)NC(=O)c1ccc(Cn2cc(Br)cn2)cc1	inactive
Cc1ccc(C)n1-c1ccc(C(=O)N2CCC(C(N)=O)CC2)cc1	inactive
Cc1ccc2c(CC(=O)NNC(=O)c3ccccc3O)coc2c1	inactive
Cc1ccc(NC(=O)CNc2cccc(Br)c2)cc1S(=O)(=O)N1CCOCC1	inactive

SMILES	Potency
COc1ccc(C(=O)/C=C/c2cccc(OCc3ccccc3)c2)cc1CSCC(=O)O	inactive
CSc1ncnc2c1ncn2CC(=O)C1CCC2C3CCC4=CC(=O)CCC4(C)C3CCC12C (stereo not drawn)	17.8 µM (active)
Cc1ccc(/C=C2\SC(=S)N(CCCC(=O)Nc3cc(C)on3)C2=O)cc1	inactive
O=C(NNC1=Nc2ccccc2SC1)c1ccc(Cl)cc1	inactive
CCn1c(CCC(=O)Nc2nc3c(s2)CCCC3)nc2cc(S(=O)(=O)N(C)C)ccc21	inactive
Cn1cc(SCC(=O)Nc2nc3ccccc3s2)c2ccccc21	inactive
C(=N\Nc1nc2ccccc2[nH]1)/c1cccc2nccnc12	inactive
OC(c1ccccc1)(c1nc(-c2ccc3ccccc3c2)cs1)C(F)(F)F (stereo not drawn)	inactive
C(=N\NC(=Nc1ccccc1)c1ccccn1)/c1ccccn1	inactive
O=C1C=CCC(/C=C/c2ccccc2)O1 (stereo not drawn)	20 µM (active)
Cc1sc2cc3c(c(C(=O)c4ccccc4)[n+]2c1C)-c1cccc2cccc-3c12	12.6 µM (active)
O=C(Nc1ccc(Cl)c(Cl)c1)c1cccc(S(=O)(=O)NCc2cccnc2)c1	3.16 µM (active)
CC(=O)c1ccc(N2CCc3ccccc3C2)c([N+](=O)[O-])c1	inactive
COc1cc(C#Cc2c(-c3cncn3C)n(C)c3ccc(-c4cnc(OC)nc4)cc23)cc(OC)c1	inactive
O=C(N/N=C/c1c(O)n(Cc2ccccc2)c(=O)c2ccccc12)c1cccnc1	inactive
CCC(=O)NC(c1ccc(C)cc1)c1cc([N+](=O)[O-])c2cccnc2c1O (stereo not drawn)	22.4 µM (active)
Cc1cc(C)c2c(CC(=O)Nc3ccc(Cl)cn3)coc2c1	inactive
CC1CCCN(S(=O)(=O)c2ccc(C(=O)Nc3nnc(-c4ccccc4Cl)o3)cc2)C1 (stereo not drawn)	inactive
CCOC(=O)c1c(C)sc2c1N(C(=O)CN(CC)CC)c1cc(Cl)ccc1S2	22.4 µM (active)
CCOc1ccc(S(=O)(=O)NCCC(=O)N2CC=C(c3ccccc3)CC2)cc1	inactive

SMILES	Potency
Cc1cc(C)c2nc(NNC(=O)c3cc(-c4cccs4)nc4ccccc34)sc2c1	inactive
O=[N+]([O-])c1ccc(NC(c2ccccc2)c2ccc3cccnc3c2O)cc1 (stereo not drawn)	7.94 µM (active)
CN1CCC(N(C)C(=O)c2ccc(Cl)c(S(=O)(=O)N3CCc4ccccc43)c2)CC1	inactive
COC(=O)C(Cc1ccc(O)cc1)NC(=O)C(C)Oc1ccccc1 (stereo not drawn)	inactive
O=[N+]([O-])c1ccccc1S(=O)(=O)Nc1cccc2cccnc12	17.8 µM (active)
CN(C)S(=O)(=O)c1cccc(N2C(=O)CC3(CCCCC3)CC2=O)c1	inactive
CC(C)(C)c1ccc(CC(=O)N2CCC2(C)C(=O)Nc2cnc3ccccc3c2)cc1 (stereo not drawn)	inactive
NC(=S)n1[nH]c(-c2ccc([N+](=O)[O-])cc2)c(N=Nc2cccc(Cl)c2)c1=O	11.2 µM (active)
CCCC/C(C)=N/NC(=O)c1cn(-c2ccccc2)nc1-c1ccccc1	inactive
Cc1ccc(C)c(OCCCC(=O)Nc2nccs2)c1	inactive
O=C(Nc1ccc(Cl)cc1)Nc1nc(-c2sccc2Br)cs1	10 µM (active)
CCOC(=O)C1=CCN(S(=O)(=O)c2ccc(C)cc2)C1c1cccc(Cl)c1 (stereo not drawn)	inactive
COc1cc(OC)cc(-c2cc3nc(C)c(CCC(=O)NCc4ccccc4)c(C)n3n2)c1	inactive
Cc1cc(Br)ccc1NC(=O)c1cnc(N2CCN(c3ccccn3)CC2)c2ccccc12	inactive
O=C(Cc1ccccc1)N/N=C/c1cc(Br)cc(Br)c1O	inactive
CCc1noc(C)c1C(=O)N1CCSC1=Nc1cccc(Cl)c1C	inactive
CCOC(=O)Cn1cc(C(=O)c2ccco2)c2ccccc21	inactive
CCOC(=O)C(CC)(CC)C(=O)/C=C/c1ccc(OC)cc1	inactive

From PubChem BioAssay AID1745850 (National Center for Advancing Translational Sciences (NCATS), 2022)
